Experiment [1] has as its target Homeodomain-interacting protein kinase 2 (Homo sapiens) (UniProt Q9H2X6). To be noted: at 10 µM.
For experiment [2], the target named is Homeodomain-interacting protein kinase 3 (Homo sapiens) (UniProt Q9H422). As to conditions: at 1 µM; call rule not given here.
Experiment [3] shares this target. To be noted: at 10 µM.
Experiment [4] deals with T1, Serine/threonine-protein kinase haspin (Homo sapiens) (UniProt Q8TF76).
T1 sequence (whole entry): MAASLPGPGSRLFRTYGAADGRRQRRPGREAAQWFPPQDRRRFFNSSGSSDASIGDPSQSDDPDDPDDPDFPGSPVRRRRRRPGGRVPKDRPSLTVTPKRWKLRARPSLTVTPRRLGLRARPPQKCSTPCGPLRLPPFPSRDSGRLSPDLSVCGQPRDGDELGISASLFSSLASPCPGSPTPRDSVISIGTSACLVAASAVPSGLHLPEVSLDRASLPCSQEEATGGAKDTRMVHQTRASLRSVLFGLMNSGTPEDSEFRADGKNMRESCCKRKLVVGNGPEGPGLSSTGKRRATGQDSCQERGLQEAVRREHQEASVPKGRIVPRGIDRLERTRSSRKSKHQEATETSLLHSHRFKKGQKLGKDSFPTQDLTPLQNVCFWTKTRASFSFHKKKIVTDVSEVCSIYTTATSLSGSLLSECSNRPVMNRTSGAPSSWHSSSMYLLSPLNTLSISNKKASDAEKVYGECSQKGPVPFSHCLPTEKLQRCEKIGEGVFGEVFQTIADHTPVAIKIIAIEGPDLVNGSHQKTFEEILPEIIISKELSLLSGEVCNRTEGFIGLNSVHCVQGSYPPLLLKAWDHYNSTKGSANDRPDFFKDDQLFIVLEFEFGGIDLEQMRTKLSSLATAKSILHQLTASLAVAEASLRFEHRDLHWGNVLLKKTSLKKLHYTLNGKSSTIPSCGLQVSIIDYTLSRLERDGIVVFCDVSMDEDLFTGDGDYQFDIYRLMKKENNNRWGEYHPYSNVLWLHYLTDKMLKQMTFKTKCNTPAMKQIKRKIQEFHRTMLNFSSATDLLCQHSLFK
To be noted: at 1 µM.

The target of experiment [5] is T1, Serine/threonine-protein kinase haspin (Homo sapiens). To be noted: at 10 µM.
The target of experiment [6] is Tyrosine-protein kinase HCK (Homo sapiens) (UniProt P08631). As to conditions: at 1 µM.
Chain of Tyrosine-protein kinase HCK (Homo sapiens) (P08631 2-526 limits assumed): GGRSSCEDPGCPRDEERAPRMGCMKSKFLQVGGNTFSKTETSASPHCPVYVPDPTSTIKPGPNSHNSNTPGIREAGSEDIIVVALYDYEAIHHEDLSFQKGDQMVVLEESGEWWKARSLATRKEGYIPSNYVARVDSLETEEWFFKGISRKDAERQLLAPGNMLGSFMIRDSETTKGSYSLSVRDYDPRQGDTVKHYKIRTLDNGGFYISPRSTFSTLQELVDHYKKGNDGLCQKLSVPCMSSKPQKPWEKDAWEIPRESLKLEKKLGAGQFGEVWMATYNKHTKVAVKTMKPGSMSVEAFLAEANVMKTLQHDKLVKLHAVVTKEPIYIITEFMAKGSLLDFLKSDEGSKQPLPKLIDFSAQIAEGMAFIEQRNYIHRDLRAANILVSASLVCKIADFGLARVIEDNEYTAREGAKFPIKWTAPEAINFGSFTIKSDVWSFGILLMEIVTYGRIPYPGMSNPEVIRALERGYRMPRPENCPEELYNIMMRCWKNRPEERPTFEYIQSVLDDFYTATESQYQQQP
Experiment [7] shares this target. As to conditions: at 10 µM.
Experiment [8] has the same target. To be noted: at 1 µM. The source holds these as a separate data set.
For experiment [9] the target is unchanged. As to conditions: at 10 µM. This is another data set of the same source.
Experiment [10] concerns the target Insulin-like growth factor 1 receptor (Homo sapiens) (UniProt P08069). As to conditions: at 1 µM.
The target is the same in experiment [11]. To be noted: at 10 µM.
Experiment [12] has as its target T2, Protein kinase C zeta type (Homo sapiens) (UniProt Q05513).
T2 sequence (whole entry): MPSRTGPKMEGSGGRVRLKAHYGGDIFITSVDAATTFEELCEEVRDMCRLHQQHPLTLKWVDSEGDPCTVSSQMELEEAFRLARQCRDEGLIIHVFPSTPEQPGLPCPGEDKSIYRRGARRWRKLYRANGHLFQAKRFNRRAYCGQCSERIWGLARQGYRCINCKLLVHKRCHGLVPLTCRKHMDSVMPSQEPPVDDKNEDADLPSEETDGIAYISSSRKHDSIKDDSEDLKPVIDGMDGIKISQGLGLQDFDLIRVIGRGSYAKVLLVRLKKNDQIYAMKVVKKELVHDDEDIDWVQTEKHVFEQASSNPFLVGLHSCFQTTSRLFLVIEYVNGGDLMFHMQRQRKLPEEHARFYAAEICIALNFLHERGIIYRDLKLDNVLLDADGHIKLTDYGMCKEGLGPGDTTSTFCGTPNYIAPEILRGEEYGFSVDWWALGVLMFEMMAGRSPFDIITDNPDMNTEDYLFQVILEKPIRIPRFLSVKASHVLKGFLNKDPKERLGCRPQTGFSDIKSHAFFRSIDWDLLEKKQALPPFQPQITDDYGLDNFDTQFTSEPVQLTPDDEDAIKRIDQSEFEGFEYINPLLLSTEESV
As to conditions: at 10 µM.

For experiment [13], the target named is Protein kinase C eta type (Homo sapiens) (UniProt P24723). As to conditions: at 1 µM.
Chain of Protein kinase C eta type (Homo sapiens) (P24723 whole entry): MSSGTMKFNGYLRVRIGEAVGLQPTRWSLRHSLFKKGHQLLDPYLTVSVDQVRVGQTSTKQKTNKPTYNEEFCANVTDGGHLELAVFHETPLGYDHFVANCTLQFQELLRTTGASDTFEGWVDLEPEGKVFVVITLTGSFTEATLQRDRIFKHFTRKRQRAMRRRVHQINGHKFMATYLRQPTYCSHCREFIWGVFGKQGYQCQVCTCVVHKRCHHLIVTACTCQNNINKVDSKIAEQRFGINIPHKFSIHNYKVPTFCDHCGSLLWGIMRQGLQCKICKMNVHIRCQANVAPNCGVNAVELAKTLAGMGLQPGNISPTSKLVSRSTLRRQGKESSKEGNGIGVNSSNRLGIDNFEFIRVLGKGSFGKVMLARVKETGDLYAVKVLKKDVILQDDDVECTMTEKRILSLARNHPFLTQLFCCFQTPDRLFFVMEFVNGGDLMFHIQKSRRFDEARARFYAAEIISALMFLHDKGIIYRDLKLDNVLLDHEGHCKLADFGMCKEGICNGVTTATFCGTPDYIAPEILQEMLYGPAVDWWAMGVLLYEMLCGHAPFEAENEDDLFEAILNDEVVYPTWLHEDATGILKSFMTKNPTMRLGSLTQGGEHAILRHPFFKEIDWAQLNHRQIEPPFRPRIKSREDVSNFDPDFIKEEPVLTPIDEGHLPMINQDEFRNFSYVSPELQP
The target is the same in experiment [14]. To be noted: at 10 µM.
Experiment [15] deals with Protein kinase C theta type (Homo sapiens) (UniProt Q04759). As to conditions: at 1 µM.
Chain of Protein kinase C theta type (Homo sapiens) (Q04759 whole entry, looked up): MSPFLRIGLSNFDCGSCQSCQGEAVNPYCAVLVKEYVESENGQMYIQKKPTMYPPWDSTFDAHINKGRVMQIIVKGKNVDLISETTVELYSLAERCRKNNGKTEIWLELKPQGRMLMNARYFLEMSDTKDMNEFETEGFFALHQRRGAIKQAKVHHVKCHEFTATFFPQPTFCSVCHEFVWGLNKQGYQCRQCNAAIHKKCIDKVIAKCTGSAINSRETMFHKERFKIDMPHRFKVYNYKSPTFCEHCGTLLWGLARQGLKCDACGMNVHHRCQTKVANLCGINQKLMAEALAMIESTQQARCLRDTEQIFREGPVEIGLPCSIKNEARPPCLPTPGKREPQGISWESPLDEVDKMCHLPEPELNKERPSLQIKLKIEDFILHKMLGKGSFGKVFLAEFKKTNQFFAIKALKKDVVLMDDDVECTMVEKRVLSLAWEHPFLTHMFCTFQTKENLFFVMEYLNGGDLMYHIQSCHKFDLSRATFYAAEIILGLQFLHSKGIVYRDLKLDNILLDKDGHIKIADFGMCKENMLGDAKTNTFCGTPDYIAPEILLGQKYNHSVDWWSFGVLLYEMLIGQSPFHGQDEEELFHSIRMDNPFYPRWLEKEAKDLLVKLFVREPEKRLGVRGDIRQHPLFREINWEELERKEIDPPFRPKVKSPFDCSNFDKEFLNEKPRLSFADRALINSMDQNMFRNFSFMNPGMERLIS
For experiment [16] the target is unchanged. To be noted: at 10 µM.
Experiment [17] concerns the target T3, Protein kinase C iota type (Homo sapiens) (UniProt P41743).
T3 sequence (whole entry): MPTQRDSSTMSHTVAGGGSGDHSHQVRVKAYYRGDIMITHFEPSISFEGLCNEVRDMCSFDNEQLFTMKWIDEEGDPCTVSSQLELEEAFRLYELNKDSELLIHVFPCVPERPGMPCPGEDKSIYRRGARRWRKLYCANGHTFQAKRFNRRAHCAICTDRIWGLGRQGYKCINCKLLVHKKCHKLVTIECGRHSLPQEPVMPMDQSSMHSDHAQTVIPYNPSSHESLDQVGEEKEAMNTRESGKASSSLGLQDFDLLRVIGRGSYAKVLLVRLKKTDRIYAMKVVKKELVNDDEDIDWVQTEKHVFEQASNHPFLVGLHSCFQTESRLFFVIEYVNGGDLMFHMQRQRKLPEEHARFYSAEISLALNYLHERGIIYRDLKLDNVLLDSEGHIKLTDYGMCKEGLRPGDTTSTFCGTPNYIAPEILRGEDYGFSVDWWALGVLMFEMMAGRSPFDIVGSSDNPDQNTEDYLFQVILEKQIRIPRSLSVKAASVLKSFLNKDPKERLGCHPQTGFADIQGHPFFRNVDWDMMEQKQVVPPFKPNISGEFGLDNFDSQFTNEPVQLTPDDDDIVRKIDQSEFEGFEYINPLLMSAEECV
To be noted: at 1 µM.

The target of experiment [18] is T3, Protein kinase C iota type (Homo sapiens). As to conditions: at 10 µM.
The target in experiment [19] is T4, Serine/threonine-protein kinase D1 (Homo sapiens) (UniProt Q15139).
T4 sequence (whole entry): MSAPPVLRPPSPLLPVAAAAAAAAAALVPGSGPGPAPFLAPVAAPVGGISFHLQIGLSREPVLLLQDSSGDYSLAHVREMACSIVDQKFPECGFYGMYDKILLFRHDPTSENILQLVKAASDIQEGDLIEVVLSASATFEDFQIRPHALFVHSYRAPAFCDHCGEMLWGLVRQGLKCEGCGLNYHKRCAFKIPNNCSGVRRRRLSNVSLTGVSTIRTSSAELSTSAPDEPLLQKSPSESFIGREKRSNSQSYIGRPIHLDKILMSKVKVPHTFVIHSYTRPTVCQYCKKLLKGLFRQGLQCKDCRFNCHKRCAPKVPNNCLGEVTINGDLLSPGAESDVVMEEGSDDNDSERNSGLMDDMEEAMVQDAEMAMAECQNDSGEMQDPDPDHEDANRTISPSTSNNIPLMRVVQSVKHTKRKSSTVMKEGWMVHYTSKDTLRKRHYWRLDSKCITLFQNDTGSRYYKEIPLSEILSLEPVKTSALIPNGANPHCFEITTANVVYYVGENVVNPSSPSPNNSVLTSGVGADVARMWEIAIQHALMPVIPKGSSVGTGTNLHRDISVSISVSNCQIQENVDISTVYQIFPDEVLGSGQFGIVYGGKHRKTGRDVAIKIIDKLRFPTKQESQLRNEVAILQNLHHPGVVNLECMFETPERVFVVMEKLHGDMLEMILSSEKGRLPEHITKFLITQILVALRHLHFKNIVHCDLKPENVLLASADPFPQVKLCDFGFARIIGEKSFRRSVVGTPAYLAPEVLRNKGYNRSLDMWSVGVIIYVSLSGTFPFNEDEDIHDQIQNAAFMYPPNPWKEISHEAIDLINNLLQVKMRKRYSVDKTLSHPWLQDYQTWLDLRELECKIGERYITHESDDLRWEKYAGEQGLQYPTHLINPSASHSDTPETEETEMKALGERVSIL
As to conditions: at 1 µM.

Experiment [20] deals with T4, Serine/threonine-protein kinase D1 (Homo sapiens). To be noted: at 10 µM.

Chain of Homeodomain-interacting protein kinase 2 (Homo sapiens) (Q9H2X6 whole entry, looked up): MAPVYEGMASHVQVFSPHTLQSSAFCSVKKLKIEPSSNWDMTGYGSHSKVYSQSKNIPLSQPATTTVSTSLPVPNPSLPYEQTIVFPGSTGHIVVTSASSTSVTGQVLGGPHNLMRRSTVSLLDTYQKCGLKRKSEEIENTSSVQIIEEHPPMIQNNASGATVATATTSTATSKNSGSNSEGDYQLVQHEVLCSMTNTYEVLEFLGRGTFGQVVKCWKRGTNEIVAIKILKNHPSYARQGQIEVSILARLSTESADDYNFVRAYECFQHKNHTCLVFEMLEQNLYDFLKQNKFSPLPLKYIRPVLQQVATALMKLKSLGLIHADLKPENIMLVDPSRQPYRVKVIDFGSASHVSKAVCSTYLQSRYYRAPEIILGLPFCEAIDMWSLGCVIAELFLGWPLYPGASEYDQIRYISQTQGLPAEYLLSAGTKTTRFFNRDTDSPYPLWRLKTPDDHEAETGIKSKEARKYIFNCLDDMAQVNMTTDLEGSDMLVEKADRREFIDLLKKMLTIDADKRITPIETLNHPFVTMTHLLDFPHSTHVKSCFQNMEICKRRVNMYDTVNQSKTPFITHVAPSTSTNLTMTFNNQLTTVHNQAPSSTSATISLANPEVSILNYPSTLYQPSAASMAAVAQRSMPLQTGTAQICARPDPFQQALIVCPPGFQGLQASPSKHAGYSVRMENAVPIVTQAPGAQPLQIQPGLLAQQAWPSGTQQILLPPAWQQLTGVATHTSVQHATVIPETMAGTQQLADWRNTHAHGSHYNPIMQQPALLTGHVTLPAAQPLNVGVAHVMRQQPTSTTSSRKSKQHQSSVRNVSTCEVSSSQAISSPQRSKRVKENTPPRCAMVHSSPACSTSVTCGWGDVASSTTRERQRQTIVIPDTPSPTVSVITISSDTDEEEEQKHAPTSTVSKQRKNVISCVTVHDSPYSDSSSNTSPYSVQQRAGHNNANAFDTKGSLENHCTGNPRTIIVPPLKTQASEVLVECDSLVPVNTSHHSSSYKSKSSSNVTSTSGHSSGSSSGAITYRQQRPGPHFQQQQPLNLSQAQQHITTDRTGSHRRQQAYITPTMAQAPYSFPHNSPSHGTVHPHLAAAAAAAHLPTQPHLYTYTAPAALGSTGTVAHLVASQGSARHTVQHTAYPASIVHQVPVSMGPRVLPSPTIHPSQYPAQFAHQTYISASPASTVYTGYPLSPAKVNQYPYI
Chain of Homeodomain-interacting protein kinase 3 (Homo sapiens) (Q9H422 whole entry, looked up): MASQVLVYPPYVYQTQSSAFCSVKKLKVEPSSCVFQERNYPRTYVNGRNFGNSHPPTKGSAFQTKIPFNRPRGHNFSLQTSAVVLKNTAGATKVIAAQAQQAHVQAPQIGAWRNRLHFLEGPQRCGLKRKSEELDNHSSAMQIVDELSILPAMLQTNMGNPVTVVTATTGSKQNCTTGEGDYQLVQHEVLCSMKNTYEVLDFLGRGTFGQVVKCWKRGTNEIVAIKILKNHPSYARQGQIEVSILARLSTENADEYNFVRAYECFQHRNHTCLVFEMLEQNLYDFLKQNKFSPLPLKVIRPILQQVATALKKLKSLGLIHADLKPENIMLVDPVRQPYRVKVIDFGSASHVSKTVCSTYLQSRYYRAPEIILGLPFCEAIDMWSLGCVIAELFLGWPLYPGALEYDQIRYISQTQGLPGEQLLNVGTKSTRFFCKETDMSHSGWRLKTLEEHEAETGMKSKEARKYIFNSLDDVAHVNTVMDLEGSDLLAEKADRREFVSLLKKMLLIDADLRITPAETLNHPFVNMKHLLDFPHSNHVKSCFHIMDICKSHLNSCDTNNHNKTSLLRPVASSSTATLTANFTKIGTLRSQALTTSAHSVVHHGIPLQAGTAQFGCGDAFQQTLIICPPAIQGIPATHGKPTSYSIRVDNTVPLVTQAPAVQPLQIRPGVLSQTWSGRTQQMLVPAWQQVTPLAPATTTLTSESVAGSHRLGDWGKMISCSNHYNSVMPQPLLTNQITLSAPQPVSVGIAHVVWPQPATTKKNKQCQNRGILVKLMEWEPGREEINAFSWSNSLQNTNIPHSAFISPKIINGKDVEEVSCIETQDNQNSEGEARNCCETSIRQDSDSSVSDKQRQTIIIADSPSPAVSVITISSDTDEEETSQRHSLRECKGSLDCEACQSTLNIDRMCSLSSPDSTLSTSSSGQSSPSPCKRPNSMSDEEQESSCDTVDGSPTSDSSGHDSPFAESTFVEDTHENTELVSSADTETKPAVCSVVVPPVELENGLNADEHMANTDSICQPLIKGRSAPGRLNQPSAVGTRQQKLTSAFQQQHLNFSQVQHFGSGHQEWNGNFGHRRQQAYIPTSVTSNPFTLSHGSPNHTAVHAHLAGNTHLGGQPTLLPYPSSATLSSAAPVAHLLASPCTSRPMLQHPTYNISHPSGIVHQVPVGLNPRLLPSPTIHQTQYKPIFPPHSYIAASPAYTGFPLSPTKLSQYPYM

Consider `COc1cc2ncnc(Nc3ccc(OCc4ccccc4)cc3)c2cc1OC`, for which the residual activity in experiment [1] is 84%; in experiment [2], 100%; in experiment [3], 96%; in experiment [4], 77%; in [5], 45%; in experiment [6], 35%. Also, the residual activity in experiment [7] came out at 19%; in [8] it was 90%; in experiment [9], 83%; in [10] it was 120%; in experiment [11] it was 129%; in experiment [12], 108%. The residual activity is 109% in [13]; 97% in experiment [14]; 124% in experiment [15]; 114% in experiment [16]; 95% (inactive) in experiment [17]; 68% in experiment [18]. For the same compound, the figures for the residual activity in experiment [19] and in [20] were 93% and 113%, respectively.
With `O=C1c2ccccc2-c2nc3nnnn3nc21`, the residual activity in [5] came to 74%; in [7] it was 76%; in [10] it was 129%; in experiment [11] it was 83%; in experiment [12] it was 108%; in [13] it was 117%. For the same compound, the residual activity in experiment [14] came to 83%; in experiment [19], 104%; in [20], 106%.
As for `CCc1nc(-c2ccc(OC)cc2)[nH]c1-c1ccncc1`, the residual activity turned out to be 45% in [4]; 4% in experiment [5]; 72% in experiment [6]; 64% in experiment [7]; 115% in experiment [8]; 104% in experiment [9]. The residual activity in experiment [10] was 112%; in experiment [11] it was 128%; in experiment [12], 104%; in [13] it was 105%; in experiment [14], 73%; in experiment [15], 108%. Further, the residual activity in experiment [16] is 105%; in experiment [17], 107% (inactive); in experiment [18], 105%.
For `COc1cc(OC)c(/C=C2\C(=O)Nc3ccccc32)c(OC)c1`, the residual activity in experiment [1] was determined as 96%; in experiment [2], 103%; in experiment [3], 98%; in experiment [4] it was 70%; in [5], 61%; in experiment [6], 89%. Besides, the residual activity was found to be 69% in experiment [7]; 93% in [8]; 93% in experiment [10]; 133% in [11]; 94% in experiment [13]; 94% in experiment [14]. The residual activity in experiment [15] is 85%; in [16], 90%; in [19], 84%; in [20], 90%.
For the compound `CCn1cnc2c(Nc3cccc(Cl)c3)nc(N[C@@H]3CCCC[C@@H]3N)nc21`, the residual activity turned out to be 47% in experiment [1]; 99% in [2]; 80% in experiment [3]; 48% in [4]; 3% in experiment [5]; 24% in [6]. Also, the residual activity amounted to 4% in experiment [7]; 24% in experiment [8]; 4% in experiment [9]; 95% in experiment [10]; 123% in experiment [11]; 93% in experiment [13]. Further, the residual activity in experiment [14] worked out at 80%; in [15] it was 71%; in [16] it was 23%; in [19] it was 97%; in experiment [20] it was 61%.
Take `N/C(=N\[N+](=O)[O-])N/N=C\c1ccc(-c2cccc([N+](=O)[O-])c2)o1`: the residual activity in experiment [1] was determined as 83%; in experiment [4], 97%; in experiment [5], 80%; in experiment [6], 70%; in [7] it was 49%; in experiment [11] it was 76%. Also, the residual activity was 98% in experiment [12], 84% in [13] and 83% in experiment [14].
Consider `O=c1[nH]c2ccccc2n1C1CCN(Cc2ccc(-c3nc4cc5[nH]cnc5cc4nc3-c3ccccc3)cc2)CC1`, for which the residual activity in experiment [1] worked out at 64%; in [2], 97%; in experiment [3], 91%; in experiment [4], 76%; in experiment [5], 49%; in experiment [6], 91%. Besides, the residual activity in experiment [7] was 42%; in [8], 102%; in [9] it was 91%; in experiment [10], 125%; in experiment [11], 39%; in [12], 97%. Besides, the residual activity was 120% in experiment [13]; 83% in [14]; 104% in experiment [15]; 109% in experiment [16]; 87% (inactive) in experiment [17]; 90% in [18]. The residual activity worked out at 96% in [19] and 97% in experiment [20].
As to `O=C1NC(=O)c2c1c1c3ccccc3n3c1c1c2c2ccccc2n1C1CCC3O1`, the residual activity in experiment [1] is 26%; in experiment [2], -2%; in experiment [3] it was -2%; in [4], 50%; in experiment [5], 22%; in experiment [6], 76%. The residual activity came to 94% in experiment [7]; 92% in [8]; 83% in experiment [9]; 73% in experiment [10]; 89% in [13]; 81% in experiment [14]. For the same compound, the residual activity came out at 7% in [15], 13% in [16], 87% in experiment [19] and 49% in experiment [20].
Take `CN[C@@H]1C[C@H]2O[C@@](C)([C@@H]1OC)n1c3ccccc3c3c4c(c5c6ccccc6n2c5c31)C(=O)NC4`: the residual activity came to 74% in [2], 27% in experiment [3] and 0% in experiment [6].
As for `c1cc(-c2cnn3cc(-c4ccc(OCCN5CCCCC5)cc4)cnc23)ccn1`, the residual activity in experiment [1] amounted to 14%; in [3] it was 45%; in [4], 38%; in experiment [5] it was 4%; in experiment [6], 64%; in experiment [7] it was 18%. Besides, the residual activity in experiment [8] was found to be 32%; in experiment [9], 4%; in experiment [11], 143%; in experiment [13], 106%; in experiment [18] it was 86%; in experiment [20], 54%.

(Values after ChEMBL document CHEMBL2218924, “A broad activity screen in support of a chemogenomic map for kinase signalling research and drug discovery” (Biochem J, 2013).)
